Experimental data: PubChem BioAssay AID624058 (Broad Institute, 2012)
Inconclusive results are not listed. Calls of active or inactive are those of the source. The rule behind the calls is not given here.

Assay: EDDHA-treated Pseudomonas aeruginosa growth inhibition – OD600, ATCC 15692, cherry-pick, set 2, dose response (AID 624058)
Settings: P. aeruginosa ATCC 15692 with EDDHA, OD600, 24-30 h; series mostly up to 50 µM

outcome, inactive:
N#Cc1cc(-c2ccccc2)cnc1Cl
Cc1ccc(S(=O)c2ccc(C)cc2)cc1
CCOC(=O)c1ccc(-c2ccc(CO)o2)cc1
CCCNS(=O)(=O)c1ccc(OC)c(Cl)c1Cl
CCOc1ccc(-n2cccc2C=O)cc1
CCOC(=O)/C=C(\C)Sc1cc(=O)oc2ccccc12
CCOC(=O)N1CCN(c2ccc(Cl)cc2)CC1
O=C1C2C(C(=O)N1Cc1ccco1)C1C=CC2C12CC2 (centres undefined)
Cn1cccc1C(C#N)c1cccc(F)c1C#N (centres undefined)
O=[N+]([O-])c1ccc(N2CCCC2)nc1
COc1ccccc1C(C#N)c1cccc(Cl)n1 (centres undefined)
N#C/C(=C/c1ccco1)c1nc2ccccc2s1
O=CN(c1ccccc1)c1ccc2ccccc2c1
O=[N+]([O-])c1ccc(N2CCCCC2)nc1
